Data taken from PubChem BioAssay (EPA / NIEHS).
Inconclusive results are not listed. Active and inactive are the calls of the source. Rule for the calls, unless noted: active = hit-call score of the fitted dose curve at least 0.9, where 1 is the maximum; inactive = score below 0.9.

Columns and labels:
[1] = read-out: Pyruvate Dehydrogenase Kinase 4 (PDK4), PDK4 (gene 5166); assay: LTEA_HepaRG_PDK4: Life Technologies and Expression Analysis (LTEA) Assay for Pyruvate Dehydrogenase Kinase 4 (PDK4) using HepaRG (AID 2283525); details: mRNA level, 48 h; actives raise or lower the signal
Summary of the method: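 Readout is qRT-PCR of PDK4 transcript, normalized to three housekeeping genes, with bidirectional fitting against 0.5% DMSO vehicle. Differentiated HepaRG cells were treated 48 h in serum-free induction medium, duplicate wells, eight-point half-log series topping at 100 uM.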

[2] = read-out: NAD(P)H dehydrogenase [quinone] 1 (NQO1), NQO1 (gene 1728); assay: LTEA_HepaRG_NQO1: Life Technologies and Expression Analysis (LTEA) Assay for NAD(P)H dehydrogenase [quinone] 1 (NQO1) using HepaRG (AID 2283526); details: mRNA level, 48 h; actives raise or lower the signal
Summary of the method: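 Transcript induction or suppression is quantified by qRT-PCR in human HepaRG liver cells dosed for 48 hours. Eight half-log concentrations topping at 100 uM are used, with 0.5% DMSO as vehicle and baseline.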

[3] = read-out: Nuclear factor erythroid 2-related factor 2 (Homo sapiens) (UniProt Q16236); assay: LTEA_HepaRG_NFE2L2: Life Technologies and Expression Analysis (LTEA) Assay for Nuclear factor erythroid 2-related factor 2 (NFE2L2) Transcription Factor using HepaRG (AID 2283527); details: mRNA level, 48 h; actives raise or lower the signal
Summary of the method: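 NFE2L2 transcript level was read by qRT-PCR (housekeeping ACTB/GAPDH/POLR2A normalisation) after 48 h chemical treatment of HepaRG in serum-free induction medium. Duplicate 8-point half-log curves, top 100 uM, 0.5% DMSO vehicle; up- or down-regulation fitted against vehicle.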

[4] = read-out: succinate dehydrogenase complex iron sulfur subunit B (SDHB), SDHB (gene 6390); assay: LTEA_HepaRG_SDHB: Life Technologies and Expression Analysis (LTEA) Assay for succinate dehydrogenase complex iron sulfur subunit B (SDHB) using HepaRG (AID 2283528); details: mRNA level, 48 h; actives raise or lower the signal
Summary of the method: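 HepaRG, 48 h exposure, 8-pt half-log series from 100 uM in 0.5% DMSO, duplicates. Readout: SDHB mRNA by Fluidigm qRT-PCR vs housekeeping genes; bidirectional fit relative to DMSO.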

[5] = read-out: Signal transducer and activator of transcription 3 (Homo sapiens) (UniProt P40763); assay: LTEA_HepaRG_STAT3: Life Technologies and Expression Analysis (LTEA) Assay for Signal transducer and activator of transcription (STAT3) using HepaRG (AID 2283529); details: mRNA level, 48 h; actives raise or lower the signal
Summary of the method: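 STAT3 transcript quantified by qRT-PCR against three housekeeping genes (ACTB, GAPDH, POLR2A), fitted both directions relative to DMSO. HepaRG cultures exposed 48 h to eight half-log concentrations, top 100 uM, 0.5% DMSO, serum-free induction medium.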

[6] = read-out: solute carrier (SLCO1B1), SLCO1B1 (gene 10599); assay: LTEA_HepaRG_SLCO1B1: Life Technologies and Expression Analysis (LTEA) Assay for solute carrier (SLCO1B1) using HepaRG (AID 2283530); details: mRNA level, 48 h; actives raise or lower the signal
Summary of the method: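 SLCO1B1 transcript levels were quantified by TaqMan qRT-PCR using three housekeeping genes for normalization. This followed 48 h chemical exposure (100 uM top, half-log, 8 points, 0.5% DMSO) of HepaRG liver cells, with gain or loss fitted relative to DMSO.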

[7] = read-out: sulfotransferase 2A1 (SULT2A1), SULT2A1 (gene 6822); assay: LTEA_HepaRG_SULT2A1: Life Technologies and Expression Analysis (LTEA) Assay for sulfotransferase 2A1 (SULT2A1) using HepaRG (AID 2283531); details: mRNA level, 48 h; actives raise or lower the signal
Summary of the method: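 Expression change of SULT2A1, by qRT-PCR with three housekeeping-gene normalization, was scored bidirectionally versus DMSO. Cells: differentiated HepaRG, dosed in duplicate for 48 h across 8 points, highest 100 µM, half-log dilution, 0.5% DMSO.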

[8] = read-out: Transforming Growth Factor (TGFA), TGFA (gene 7039); assay: LTEA_HepaRG_TGFA: Life Technologies and Expression Analysis (LTEA) Assay for Transforming Growth Factor (TGFA) using HepaRG (AID 2283532); details: mRNA level, 48 h; actives raise or lower the signal
Summary of the method: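 TGFA transcript quantified by qRT-PCR (Fluidigm arrays) against three housekeeping genes, after 48 hours chemical treatment of HepaRG cells. Top concentration 100 uM with half-log dilutions, 8 points, duplicates, 0.5% DMSO.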

[9] = read-out: Transforming Growth Factor (TGFB1), TGFB1 (gene 7040); assay: LTEA_HepaRG_TGFB1: Life Technologies and Expression Analysis (LTEA) Assay for Transforming Growth Factor (TGFB1) Transporter using HepaRG (AID 2283533); details: mRNA level, 48 h; actives raise or lower the signal
Summary of the method: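 TGFB1 transcript measured by qRT-PCR with normalisation to three housekeeping genes (ACTB, GAPDH, POLR2A); human HepaRG line treated in duplicate for 48 hr with an 8-point series topping at 100 uM, 0.5% DMSO vehicle, bidirectionally fitted.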

[10] = read-out: Tumor necrosis factor receptor 1 (TNFRSF1A), TNFRSF1A (gene 7132); assay: LTEA_HepaRG_TNFRSF1A: Life Technologies and Expression Analysis (LTEA) Assay for Tumor necrosis factor receptor 1 (TNFRSF1A) using HepaRG (AID 2283535); details: mRNA level, 48 h; actives raise or lower the signal
Summary of the method: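 mRNA measured by qRT-PCR (TaqMan, Fluidigm arrays) against ACTB/GAPDH/POLR2A housekeepers after 48 h chemical exposure of HepaRG cells. Top concentration 100 uM, half-log 8-point series, duplicates; vehicle 0.5% DMSO, both fit directions.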

[11] = read-out: Thyroid Hormone Responsive (THRSP), THRSP (gene 7069); assay: LTEA_HepaRG_THRSP: Life Technologies and Expression Analysis (LTEA) Assay for Thyroid Hormone Responsive (THRSP) using HepaRG (AID 2283536); details: mRNA level, 48 h; actives raise or lower the signal
Summary of the method: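 THRSP transcript quantified by Fluidigm qRT-PCR against three housekeeping genes after 48 h chemical exposure of HepaRG cells in serum-free induction medium; eight-point half-log series, top 100 uM, 0.5% DMSO vehicle, duplicate wells.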

[12] = read-out: Cellular tumor antigen p53 (Homo sapiens) (UniProt P04637); assay: LTEA_HepaRG_TP53: Life Technologies and Expression Analysis (LTEA) Assay for Tumor Protein P53 (TP53) using HepaRG (AID 2283537); details: mRNA level, 48 h; actives raise or lower the signal
Summary of the method: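 HepaRG, 48 h exposure, top 100 uM, half-log 8-point, 0.5% DMSO vehicle, duplicates. Read: TP53 mRNA by TaqMan qRT-PCR, normalised to ACTB/GAPDH/POLR2A; bidirectional fit vs DMSO.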

[13] = read-out: UDP glucuronosyltransferase (UGT1A1), UGT1A1 (gene 54658); assay: LTEA_HepaRG_UGT1A1: Life Technologies and Expression Analysis (LTEA) Assay for UDP glucuronosyltransferase (UGT1A1) using HepaRG (AID 2283538); details: mRNA level, 48 h; actives raise or lower the signal
Summary of the method: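 Cells are plated, cultured 48 h, switched to serum-free induction medium, then dosed 48 h at eight concentrations (max 100 uM, 0.5% DMSO). RNA is isolated and UGT1A1 expression measured by qRT-PCR; changes versus DMSO are fitted in both directions.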

[14] = read-out: UDP glucuronosyltransferase (UGT1A6), UGT1A6 (gene 54578); assay: LTEA_HepaRG_UGT1A6: Life Technologies and Expression Analysis (LTEA) Assay for UDP glucuronosyltransferase (UGT1A6) using HepaRG (AID 2283539); details: mRNA level, 48 h; actives raise or lower the signal
Summary of the method: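 Expression was quantified by TaqMan qRT-PCR on Fluidigm arrays with ACTB/GAPDH/POLR2A normalization and bidirectional fitting against 0.5% DMSO. HepaRG cells (~100,000/well) were treated in duplicate for 48 h at eight half-log concentrations up to 100 uM in serum-free induction medium.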

[15] = read-out: X-box binding protein 1 (XBP1), XBP1 (gene 7494); assay: LTEA_HepaRG_XBP1: Life Technologies and Expression Analysis (LTEA) Assay for X-box binding protein 1 (XBP1) using HepaRG (AID 2283540); details: mRNA level, 48 h; actives raise or lower the signal
Summary of the method: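 XBP1 transcript by qRT-PCR (housekeeping-normalized: ACTB, GAPDH, POLR2A) after 48 h chemical treatment of HepaRG cells, 8-point half-log series topping at 100 uM, vehicle 0.5% DMSO. Gain and loss of signal fitted relative to DMSO.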

[16] = LTEA_HepaRG_LDH_cytotoxicity: Cytotoxicity Assessment in the Life Technologies and Expression Analysis (LTEA) Assay (AID 2283563; active = hit-call score of the fitted dose curve at least 0.9, where 1 is the maximum)
Summary of the method: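 LDH release into culture medium read after 48 h chemical treatment of HepaRG cells. Duplicate wells, eight-point half-log series topping at 100 uM, 0.5% DMSO vehicle and baseline.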

[17] = ATG_XTT_Cytotoxicity: Cytotoxicity Assessment in the Attagene TRANS-FACTORIAL HepG2 Assay (AID 2283584; active = hit-call score of the fitted dose curve at least 0.9, where 1 is the maximum)
Summary of the method: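 Viability endpoint from XTT after 24 h chemical exposure of reporter-transfected human HepG2 liver cells; signal loss fitted relative to DMSO negative control.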

[18] = TOX21_p53_BLA_p2_viability: Viability Assessment in the Tox21 HCT-116 p53 Agonism Beta-lactamase Assay, Phase 2 (AID 2283591; active = hit-call score of the fitted dose curve at least 0.9, where 1 is the maximum;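 note: compound exposure lasted 16 h at 37 °C; actives lower the ATP signal meaning cytotoxicity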)
Summary of the method: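 Cytotoxicity readout: CellTiter-Glo ATP luminescence, 30 min at room temperature, after the beta-lactamase read. Cells were HCT116 exposed 16 h at 37C to compounds pin-transferred at 217-fold dilution from DMSO stocks.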

[19] = biological target: Cellular tumor antigen p53 (Homo sapiens) (UniProt P04637); assay: TOX21_p53_BLA_p2_ratio: Tox21 HCT-116 p53 Agonism Beta-lactamase Assay, Ratio, Phase 2 (AID 2283592; active = hit-call score of the fitted dose curve at least 0.9, where 1 is the maximum)
Cellular tumor antigen p53 (Homo sapiens), sequence (P04637 whole entry, looked up): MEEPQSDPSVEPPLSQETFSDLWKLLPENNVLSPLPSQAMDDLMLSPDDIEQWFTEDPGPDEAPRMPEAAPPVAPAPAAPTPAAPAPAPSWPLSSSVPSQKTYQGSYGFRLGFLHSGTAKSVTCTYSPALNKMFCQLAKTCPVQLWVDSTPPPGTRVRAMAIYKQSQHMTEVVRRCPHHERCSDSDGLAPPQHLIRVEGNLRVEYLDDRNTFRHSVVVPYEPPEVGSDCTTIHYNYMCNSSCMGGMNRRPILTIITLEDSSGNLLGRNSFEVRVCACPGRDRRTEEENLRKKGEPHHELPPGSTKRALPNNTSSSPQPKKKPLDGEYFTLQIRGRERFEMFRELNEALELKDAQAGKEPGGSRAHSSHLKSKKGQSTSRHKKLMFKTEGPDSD
Summary of the method: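 Read-out is the blue/green (460/530 nm, 405 nm excitation) ratio after 2 h CCF4-AM loading, fitted as gain versus DMSO. Compounds, pinned at 217-fold dilution from DMSO stocks, stayed 16 h on HCT-116 beta-lactamase reporter cells seeded 5 h earlier.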

TIMP1, TIMP1 (gene 7076) = assay: LTEA_HepaRG_TIMP1: Life Technologies and Expression Analysis (LTEA) Assay for TIMP1 using HepaRG (AID 2283534); details: mRNA level, 48 h; actives raise or lower the signal
Summary of the method: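 Bidirectional change in TIMP1 transcript versus 0.5% DMSO, measured by TaqMan qRT-PCR with three housekeeping genes for normalization. HepaRG human liver cells dosed 48 h in duplicate, top concentration 100 uM with half-log dilutions.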

Measured: AC50

Signal transducer and activator of transcription 3 (Homo sapiens), sequence (P40763 whole entry, looked up): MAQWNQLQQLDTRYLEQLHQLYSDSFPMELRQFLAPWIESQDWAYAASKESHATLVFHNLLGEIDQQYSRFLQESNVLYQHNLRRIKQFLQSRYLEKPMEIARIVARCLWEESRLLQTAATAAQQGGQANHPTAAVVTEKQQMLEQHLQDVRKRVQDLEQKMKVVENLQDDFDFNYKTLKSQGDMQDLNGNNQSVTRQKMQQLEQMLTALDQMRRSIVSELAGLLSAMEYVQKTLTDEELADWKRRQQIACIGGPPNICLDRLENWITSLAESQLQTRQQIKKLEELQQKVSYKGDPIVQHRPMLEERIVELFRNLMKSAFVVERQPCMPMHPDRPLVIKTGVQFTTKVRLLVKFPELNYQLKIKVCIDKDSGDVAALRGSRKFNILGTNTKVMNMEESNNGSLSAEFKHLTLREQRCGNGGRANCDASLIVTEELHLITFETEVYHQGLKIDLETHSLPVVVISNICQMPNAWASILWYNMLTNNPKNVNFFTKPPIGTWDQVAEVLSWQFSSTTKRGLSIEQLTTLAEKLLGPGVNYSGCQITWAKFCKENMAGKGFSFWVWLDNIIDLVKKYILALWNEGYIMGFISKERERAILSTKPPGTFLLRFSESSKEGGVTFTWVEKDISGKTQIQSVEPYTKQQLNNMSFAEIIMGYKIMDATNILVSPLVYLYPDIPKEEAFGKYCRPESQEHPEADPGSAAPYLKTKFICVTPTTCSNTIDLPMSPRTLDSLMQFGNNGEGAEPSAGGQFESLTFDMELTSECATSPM
Nuclear factor erythroid 2-related factor 2 (Homo sapiens), sequence (Q16236 whole entry, looked up): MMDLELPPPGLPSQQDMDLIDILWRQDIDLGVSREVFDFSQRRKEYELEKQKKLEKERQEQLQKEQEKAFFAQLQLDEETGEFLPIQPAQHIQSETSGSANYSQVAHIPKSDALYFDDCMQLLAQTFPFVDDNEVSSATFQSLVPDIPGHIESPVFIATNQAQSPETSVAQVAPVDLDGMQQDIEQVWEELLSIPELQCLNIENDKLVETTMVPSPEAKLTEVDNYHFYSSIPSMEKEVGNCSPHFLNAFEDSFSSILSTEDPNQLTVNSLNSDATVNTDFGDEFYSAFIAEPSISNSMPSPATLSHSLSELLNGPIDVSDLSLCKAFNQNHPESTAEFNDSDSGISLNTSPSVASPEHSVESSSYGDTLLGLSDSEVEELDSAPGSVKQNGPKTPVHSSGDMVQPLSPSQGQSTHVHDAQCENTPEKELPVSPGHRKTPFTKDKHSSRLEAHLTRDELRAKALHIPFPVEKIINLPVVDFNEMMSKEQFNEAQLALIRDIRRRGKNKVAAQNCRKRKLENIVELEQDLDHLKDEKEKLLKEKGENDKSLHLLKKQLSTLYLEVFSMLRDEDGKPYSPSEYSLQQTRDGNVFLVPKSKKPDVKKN

O=P(OC(CCl)CCl)(OC(CCl)CCl)OC(CCl)CCl
active: [3] 83 µM | [4] 85 µM | [6] 50 µM | [7] 79.1 µM | [8] 83.3 µM | [9] 62.9 µM | [10] 0.231 µM | [11] 94.4 µM | [12] 86.6 µM | [13] 88.6 µM | [14] 10.1 µM
inactive: [1] | [2] | [5] | [15] | [16] | [17] | [18] | [19]

CC1(C)C(=O)N(Br)C(=O)N1Br
active: [13] 21.4 µM
not listed: [18] | [19]
inactive: all other assays above

CN(C)c1ccc(N=NS(=O)(=O)O)cc1
active: [5] 0.717 µM | [10] 12.3 µM
not listed: [11] | TIMP1, TIMP1 (gene 7076)
inactive: all other assays above
